FAS-TE inh = FAS thioesterase domain inhibitors, primary screen, biochemical, fluorescence intensity, uHTS. Fatty acid synthase (Homo sapiens), P49327. recombinant FAS-TE, OMFH fluorogenic substrate, fluorescence endpoint. inhibition, % at 15 µM. 360,000 compounds, 0.67% hits;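 active means compounds whose normalised, plate-corrected inhibition of enzyme fluorescence in the single-dose primary screen is 50% or more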;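 further: 0% = DMSO with enzyme and 100% = substrate without enzyme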
KLK7 zymogen act = proKLK7 zymogen activators, primary screen, biochemical, fluorescence intensity; 370,000 compounds, 0.9% hits; activation, % at 7 µM; AID 652039, 2013; purified proKLK7, EDANS-DABCYL substrate fluorescence; 100% is mature enzyme control, 0% vehicle;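 active means activation above the mean of all tested compounds plus 3 SD, computed per campaign excluding outliers beyond control limits, cut at about 13% in these data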
FXN GAA850 act = FXN promoter activators, primary screen, cell-based, luciferase luminescence, HEK293 lucGAA850; HEK293 lucGAA850 FXN promoter luciferase reporter, 24 h; percent of 10 µM SAHA response; activation, % at 6 µM; 360,000 compounds, 0.56% hits;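 active means activation above the average of all compounds screened plus 3 SD, cutoff fixed separately per campaign, cut at about 7.5% in these data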;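 further: 0% = DMSO wells and 100% = 10 µM SAHA wells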
SMARCA2 activ = SMARCA2 (BRM) function activators, primary screen, cell-based, luminescence, high throughput; MG213 cells, MMTV-luciferase reporter, dexamethasone, overnight; activation, % at 9.1 µM; 370,000 compounds, 1% hits; AID 652017, 2013; in the data active means activation above about 7.8%;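 further: 0% = vehicle wells and 100% = reference activator wells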
KLK7 act conf = proKLK7 zymogen activators, confirmation, biochemical, fluorescence intensity, triplicate; shares compounds with KLK7 zymogen act; purified proKLK7, EDANS-DABCYL substrate fluorescence; scaled: vehicle 0, mature enzyme 100; activation, % at 7 µM; 3,200 compounds, 68% hits; AID 686949, 2013;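 active means activation, as change over the incubation, above the mean of all tested compounds plus 3 SD, cut at about 13% in these data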
EDANS interfere = EDANS-DABCYL substrate optical interference, artefact control for kallikrein-7 zymogen activator project, biochemical, fluorescence intensity, high throughput | shares compounds with KLK7 zymogen act | no enzyme, 4 h; solvent 0%, active enzyme control 100% | activation, % at 7 µM | 3,200 compounds, 80% hits | AID 686952, 2013;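 active means activation above the all-compound mean plus 3 SD, ignoring values outside control-based bounds, cut at about 4.8% in these data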;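 further: value is the 4 h activation minus the activation read at time zero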
EDANS interf = EDANS fluorescence interference in dose response, no enzyme; shares compounds with KLK7 zymogen act; 250 compounds, 20% hits; AID 720493; EDANS-DABCYL peptide fluorescence interference; EC50, µM;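 active means compounds that raise the fluorescence signal in this interference counterscreen, with EC50 at or below 10 µM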;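 further: intact quenched peptide substrate alone read at 355 nm excitation and 520 nm emission; signal is fluorescence gain from T0 to T4 after four hours at room temperature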
An asterisk follows results filed as active; i = inactive; nt = no result given. This is a sample that favours compounds with a hit; in the whole collection about 2.9% have one here.

SMILES | FAS-TE inh | KLK7 zymogen act | FXN GAA850 act | SMARCA2 activ | KLK7 act conf | EDANS interfere | others
CCOc1nc2ccccc2cc1/C=C/C(=O)O | -4 | 3 | 1 | 2 | nt | nt
c1ccc2c(c1)NC1(CCCC1)n1c-2nc2ccccc21 | -6 | 82* | 4 | 6 | 61* | 66*
Cc1ccccc1/C(N)=N/OC(=O)N1c2ccccc2Sc2ccccc21 | 16 | -1 | 2 | 1 | nt | nt
COc1ccc2cc3cc(C(=O)NCC4CCCO4)oc3nc2c1 (centres undefined) | -4 | 48* | -1 | -3 | 66* | 71*
Cc1c(C)c2ccc(O)c(CN3CCCC3)c2oc1=O | -5 | 61* | 2 | -1 | 64* | 66*
Clc1ccccc1OCc1nnc(-c2ccccc2Br)o1 | 24 | 0 | 3 | 4 | nt | nt
CCOc1ccc2nc(NC(=O)CC3Oc4ccccc4NC3=O)sc2c1 (centres undefined) | -1 | 0 | 0 | -4 | nt | nt
CCc1c(C)c2cc(Cl)c(O)c(CN3CCCCC3)c2oc1=O | -4 | 51* | 4 | -4 | 69* | 72*
N#C/C(=C/c1ccc(-c2ccc(S(N)(=O)=O)cc2)o1)C(=O)Nc1ccccc1 | 0 | 27* | 3 | -1 | 16* | 0 | EDANS interf=i
COCCCn1c(CCC(=O)O)ccc1-c1cccs1 | -3 | 13* | 1 | 1 | 7 | 8.7*
CC(=O)c1cccc(NC(=O)c2ccc([N+](=O)[O-])o2)c1 | 2 | 0 | 1 | 6 | nt | nt
COc1ccc(CCn2cnc3nc4ccc(Cl)cc4cc3c2=O)cc1OC | nt | 0 | nt | -2 | nt | nt
CCCSc1ncc(Cl)c(C(=O)Nc2ccc(S(=O)(=O)N3CC(C)OC(C)C3)cc2)n1 (centres undefined) | 35 | 67* | 0 | -4 | -145 | -145
C[C@H](O)[C@@H]1C(=O)N2CCc3c([nH]c4ccccc34)[C@@H]2C[C@@H]1N(C)Cc1ccc(Cl)cc1 | 22 | 52* | -2 | 0 | 13* | 13*
O=C1[C@H]2C(c3ccccc3)=NN(c3ccccc3)[C@H]2C(=O)N1c1ccccc1 | 32 | 22* | 0 | -5 | -364 | -297
O=C(Cc1cc(=O)oc2cc(O)ccc12)NC(Cc1ccc(Cl)cc1)C(=O)O (centres undefined) | -5 | 46* | 1 | -3 | 65* | 68*
COc1cccc2c1cc1c(=O)n(CC(=O)NCCCN3CCN(C)CC3)nc(C)n12 | -6 | 60* | 3 | -1 | 83* | 76*
Cc1cccc(N2CCN(C(=O)COc3cc4oc(=O)cc(C)c4cc3Cl)CC2)c1C | 44 | 0 | -1 | 0 | nt | nt
COc1ccccc1-c1nnc(N(C)C(=O)C2CCCO2)s1 (centres undefined) | -5 | 18* | 0 | -1 | 26* | 26*
Cc1cccc(C(=O)OCC(=O)c2ccc3c(c2)NC(=O)CO3)c1 | -2 | 0 | -1 | 0 | nt | nt
COc1ccc(N(CC(=O)NCc2ccc(F)cc2)C(=O)c2snc(C(N)=O)c2N)cc1OC | 31 | 15* | 1 | -1 | 5 | 4
CN(C)CCNc1oc(-c2cccc(Cl)c2)nc1C#N | -4 | 59* | -2 | 4 | 31* | 34*
COc1cc(/C=N\n2cnnc2)ccc1OCC(=O)Nc1ccc(C)cc1 | -2 | -11 | 3 | -2 | nt | nt
COc1ccc(N(C(=O)C(C)C)S(=O)(=O)c2ccc3ccccc3c2)cc1 | 19 | 0 | -1 | -3 | nt | nt
O=C1CSC(=S)N1c1ccc(F)c(Cl)c1 | -2 | 0 | 0 | 1 | nt | nt
CC(C)(C)C(=O)Nc1ccc(C(=O)N/N=C/c2ccccc2OC(=O)c2ccccc2)cc1 | 29 | -1 | 0 | 0 | nt | nt
COc1cccc(CNC(=O)C2CCN(S(=O)(=O)c3cccc4nonc34)CC2)c1 | 0 | 0 | 3 | 1 | nt | nt

Assay outcomes: PubChem, several laboratories
